Test results as given in PubChem BioAssay (Tox21).
Records with an inconclusive call do not appear. Where a call stands in place of a potency, no number is given. Calls of active or inactive are those of the source. Calls follow the shape of the dose curve; as a rule, active = well fitted cell-killing curve with a large enough effect in the repeat runs; inconclusive = weak or mixed curves, or effect the other way; inactive = flat fitted curve, though single readings scatter.

Assay: cAMP Responsive Elements (CRE) small molecule agonists, cell-based qHTS assay: qHTS cell viability counter screen (AID 2060914); also: nearly all actives have a fitted effect of over 50% in size
Conditions: CRE-bla HEK293T viability, CellTiter-Glo luminescence, 5 h; series mostly up to 92.4 µM
Outline: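 In the same wells as the reporter read, viability of CRE-bla HEK 293T cells was quantified by CellTiter-Glo luminescence after a 3 h compound exposure.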

SMILES	Potency
CC1(C)S[C@@H]2[C@H](N=CN3CCCCCC3)C(=O)N2[C@H]1C(=O)O	inactive
CCCCCCCCCC(C)C=O (configuration not stated)	inactive
Nc1nc(N)c(-c2ccccc2)s1	inactive
CN(C)c1ccc(C2(c3ccc(N(C)C)cc3)OC(=O)c3cc(N(C)C)ccc32)cc1	inactive
Nc1nc(CC(=O)O)cs1	inactive
CC(C)C(=O)c1ccccc1	inactive
Oc1cc(Cl)cc(Cl)c1Cl	inactive
CCCCC(CC)COC(=O)C(C#N)=C(c1ccccc1)c1ccccc1 (configuration not stated)	inactive
CC(=O)NC(Cc1ccccc1)C(=O)O (configuration not stated)	inactive
COc1cc(C(=O)NC2CCCNC2)cc(OC)c1OC (configuration not stated)	inactive
C=CC(C)(CCC=C(C)C)OC=O (configuration not stated)	inactive
CC(=O)c1nccs1	inactive
